Test in all cases: NCI-60 one-dose screen, 48 h (100 = growth as untreated, 0 = no growth, -100 = all killed)
Assay [1] has as its system NCI-H23 lung. The following applies: 10 µM unless noted.
Assay [2] has as its system NCI-H226 lung.
The test system of assay [3] is NCI-H322M lung.
In assay [4] the test system is NCI-H460 lung.
In assay [5] the test system is HOP-92 NSCLC.
Assay [6] has as its system 786-0 renal.
Assay [7] relates to COLO 205 colon.
Assay [8] relates to DU-145 prostate.
Assay [9] concerns K-562 leukemia.
The subject of assay [10] is MALME-3M melanoma.
In assay [11] the test system is MDA-MB-231 breast.
Assay [12] has as its system RXF 393 renal.
Assay [13] relates to SF-268 CNS.
For assay [14], the system named is SF-295 CNS. Conditions: 10 µM unless noted.
Assay [15] concerns SF-539 CNS.
For assay [16], the system named is M14 melanoma.
Assay [17] deals with NCI-H522 lung.
The test system of assay [18] is A549/ATCC NSCLC.
For assay [19], the system named is UACC-257 melanoma.
For assay [20], the system named is HOP-62 NSCLC.

Molecules are shown by their SMILES. About 83,000 compounds went through this panel and 20% of them were active in at least one assay; those are over-represented in the sample as a whole.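 Single-dose data. Exposure time 48 hours. Values below 10 considered active.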 A number with no mark means an inactive call. Active and inactive are the calls of the source.

With `c1ccc2c(c1)O[As](O[As]1Oc3ccccc3O1)O2`, the growth is 43.8% in [1]; 65.2% in [2] (10 µM unless noted); 58.5% in [3] (10 µM unless noted); 54.8% in assay [4] (10 µM unless noted); -12.2% (active) in assay [5] (10 µM unless noted); 25.3% in [6] (10 µM unless noted). For the same compound, the growth in assay [7] (10 µM unless noted) was 50.3%; in [8] (10 µM unless noted), 60.6%; in assay [9] (10 µM unless noted), 5.83% (active); in [10] (10 µM unless noted), -7.18% (active); in assay [11] (10 µM unless noted) it was 62%; in [12] (10 µM unless noted), 42.4%. The growth in [13] (10 µM unless noted) is 19.2%; in assay [14], 99.3%; in assay [15] (10 µM unless noted), -32.9% (active); in assay [16] (10 µM unless noted) it was 52.2%.

Take `COc1ccn(C)c(=O)c1C#N`: the growth in [1] is 105%; in assay [2] (10 µM unless noted), 91.6%; in assay [3] (10 µM unless noted), 92.3%; in [4] (10 µM unless noted), 108%; in assay [5] (10 µM unless noted), 116%; in assay [17] (10 µM unless noted), 66.5%. Moreover, the growth is 83.7% in [18] (10 µM unless noted); 104% in assay [6] (10 µM unless noted); 95.9% in assay [7] (10 µM unless noted); 106% in assay [8] (10 µM unless noted); 105% in assay [9] (10 µM unless noted); 106% in [10] (10 µM unless noted). The growth in [11] (10 µM unless noted) was 90.7%; in assay [12] (10 µM unless noted), 107%; in [13] (10 µM unless noted), 94.3%; in [14], 101%; in assay [19] (10 µM unless noted), 87%.

Take `CCC(Br)(CC)C(=O)NC(N)=O`: the growth in [1] is 108%; in assay [2] (10 µM unless noted) it was 96.4%; in [3] (10 µM unless noted), 106%; in [4] (10 µM unless noted), 103%; in assay [5] (10 µM unless noted), 103%; in [18] (10 µM unless noted) it was 104%. The growth in assay [6] (10 µM unless noted) was 107%; in assay [7] (10 µM unless noted), 108%; in assay [8] (10 µM unless noted) it was 107%; in assay [9] (10 µM unless noted), 105%; in assay [10] (10 µM unless noted), 106%; in assay [11] (10 µM unless noted), 121%. In addition, the growth was 114% in [12] (10 µM unless noted); 102% in assay [13] (10 µM unless noted); 97.7% in assay [14]; 89.9% in [15] (10 µM unless noted); 104% in assay [19] (10 µM unless noted); 102% in assay [16] (10 µM unless noted).

Take `CC(=O)OCC1OC([S-])C(OC(C)=O)C(OC(C)=O)C1OC(C)=O.[Au+].c1ccc(CN2[CH-]N(Cc3ccccc3)C(c3ccccc3)=C2c2ccccc2)cc1`: the growth in [2] (4.75 µM) is 9.99% (active); in assay [2] (10 µM) it was 92.1%; in assay [3] (4.75 µM) it was 20.8%; in assay [3] (10 µM) it was 57.5%; in assay [20] (4.75 µM) it was -12.6% (active); in assay [20] (10 µM), 45.1%. The growth in assay [4] (4.75 µM) is 1.76% (active); in assay [4] (10 µM), 29.2%; in assay [5] (4.75 µM), -24% (active); in assay [5] (10 µM), -9.45% (active); in [17] (4.75 µM), -68.7% (active); in assay [17] (10 µM), -27.9% (active). For the same compound, the growth is 8.63% (active) in assay [18] (4.75 µM); 59.2% in assay [18] (10 µM); -33.7% (active) in assay [6] (4.75 µM); -72.1% (active) in assay [6] (10 µM); -75.6% (active) in [7] (4.75 µM); 13.6% in [7] (10 µM). Besides, the growth in assay [8] (4.75 µM) is 10.1%; in assay [8] (10 µM), 11.3%; in assay [9] (4.75 µM), -15.1% (active); in assay [9] (10 µM), -6.23% (active); in assay [10] (4.75 µM), -20.1% (active); in assay [10] (10 µM), -49% (active). The growth was -43.6% (active) in assay [11] (4.75 µM); -55.7% (active) in assay [11] (10 µM); -65.4% (active) in assay [12] (4.75 µM); -75% (active) in [12] (10 µM); -6.05% (active) in assay [13] (4.75 µM); -36% (active) in [13] (10 µM). Also, the growth was 14.3% in [15] (4.75 µM); 41.8% in assay [15] (10 µM); -17.4% (active) in assay [19] (4.75 µM); 20.6% in [19] (10 µM); 8.95% (active) in assay [16] (4.75 µM); -12% (active) in assay [16] (10 µM).

Consider `O=[N+]([O-])c1ccc(CI)cc1`, for which the growth in assay [1] was 101%; in assay [2] (10 µM unless noted), 94.6%; in assay [3] (10 µM unless noted) it was 106%; in assay [4] (10 µM unless noted), 101%; in assay [18] (10 µM unless noted), 101%; in [6] (10 µM unless noted), 94%. Also, the growth in assay [7] (10 µM unless noted) was 88.8%; in assay [8] (10 µM unless noted) it was 105%; in assay [9] (10 µM unless noted), 12.3%; in [10] (10 µM unless noted) it was 85.6%; in [11] (10 µM unless noted) it was 102%; in assay [13] (10 µM unless noted), 84%. Further, the growth in assay [14] is 110%; in assay [15] (10 µM unless noted), 56.9%; in [19] (10 µM unless noted) it was 80.9%.

In the case of `C[C@]12CC[C@H]3[C@@H](CC=C4c5nc(N)sc5CC[C@@]43C)[C@@H]1CC[C@@H]2O`, the growth is 98.4% in assay [1]; 97.1% in [2] (10 µM unless noted); 108% in assay [3] (10 µM unless noted); 96% in assay [4] (10 µM unless noted); 105% in [5] (10 µM unless noted); 94.5% in [18] (10 µM unless noted). In addition, the growth in [6] (10 µM unless noted) is 100%; in assay [7] (10 µM unless noted), 113%; in assay [8] (10 µM unless noted), 103%; in assay [9] (10 µM unless noted) it was 95.2%; in [10] (10 µM unless noted), 107%; in assay [11] (10 µM unless noted) it was 111%. In addition, the growth was 99.4% in [12] (10 µM unless noted); 97.1% in assay [13] (10 µM unless noted); 100% in assay [14]; 98.5% in assay [15] (10 µM unless noted); 92.6% in assay [19] (10 µM unless noted); 98.7% in [16] (10 µM unless noted).

Consider `N#CCC(=O)c1ccccc1`, for which the growth in assay [1] was 97.7%; in assay [2] (10 µM unless noted), 97.9%; in assay [3] (10 µM unless noted) it was 96.6%; in [4] (10 µM unless noted) it was 96.9%; in assay [5] (10 µM unless noted), 86.8%; in [6] (10 µM unless noted), 107%. In addition, the growth in assay [7] (10 µM unless noted) was 101%; in assay [8] (10 µM unless noted), 98.5%; in assay [9] (10 µM unless noted), 84.5%; in assay [10] (10 µM unless noted), 102%; in [11] (10 µM unless noted) it was 104%; in assay [12] (10 µM unless noted) it was 108%. Further, the growth was 94.1% in [13] (10 µM unless noted), 101% in assay [14], 111% in assay [15] (10 µM unless noted) and 111% in [16] (10 µM unless noted).

Values taken from PubChem BioAssay (NCI).
